# Assay outcomes deposited in PubChem by National Center for Advancing Translational Sciences (NCATS).
# TGFb SMAD3 inh – blocks TGF-b signaling; AID 588855; 1.2% of 410,000 active; HepG2 CAGA-GFP TGF-b/SMAD3 reporter, GFP fluorescence, 18 h; TGF-beta stimulated, 500 pg/mL final; Potency, µM (series often up to 46.1 µM), inactives show at the top dose activity, negative = inhibition, hits mostly inhibitors; also: potency is read from the fitted curve at half-maximal effect; % is scaled to controls: 0 for no effect and ±100 for the full control effect; nearly all actives have a fitted effect of over 65% in size
#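 Smad-responsive CAGA-GFP expression was quantified in HEPG2 cells exposed to compounds and 500 pg/mL final TGF-beta for 18 h at 37 degrees C; unstimulated wells defined full inhibition.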
# TDP1 cell noCPT – qHTS for Inhibitors of human tyrosyl-DNA phosphodiesterase 1 (TDP1): qHTS in cells in absence of CPT | DT40 Tdp1-/- hTDP1 cells, no CPT, ATP luminescence, 48 h | Potency, µM (highest dose often 46.2 µM), inactives show top-dose activity change, negative = growth inhibition, actives largely listed as inhibitors | 15% of 420,000 active; also: potency is read from the fitted curve at half-maximal effect; % is scaled to controls: 0 for no effect and ±100 for the full control effect; nearly all actives have a fitted effect of over 55% in size
#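 A cellular qHTS used chicken DT40 cells lacking endogenous Tdp1 but carrying stably transfected human TDP1. Compounds were applied without camptothecin, and cell growth kinetics were judged by ATP-dependent luminescence after ≥48 hr.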
# TDP1 cell CPT – DT40-hTDP1 cell growth loss with CPT | Potency, µM (top dose mostly 46.2 µM), inactives show top-dose activity change, negative = growth inhibition, actives largely listed as inhibitors | 12% of 420,000 active | chicken DT40 Tdp1-/-;hTDP1 cells + 20 nM CPT, ATP luminescence, 48 h; also: potency is read from the fitted curve at half-maximal effect; % is scaled to controls: 0 for no effect and ±100 for the full control effect; nearly all actives have a fitted effect of over 55% in size
#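 Chicken DT40 Tdp1-/- cells stably complemented with human TDP1 were seeded at 400 cells/well in medium containing 20 nM camptothecin, exposed to pin-transferred compounds, and grown at 37 °C for at least 48 hr. Viability was read as ATP luminescence.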
# IL-1B inflam inh – inflammasome signaling inhibition, IL-1 beta readout. AID 743279. activity change, % at 57.5 µM. 4.7% of 360,000 active. THP-1 LPS/ATP IL-1B secretion, AlphaLISA, 16 h; active compounds read low; in the data active = activity change below about -50%; inconclusive = mostly about -30% to -49%; also: % is scaled to controls: 0 for no effect and ±100 for the full control effect
#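 Secreted IL-1B measured by AlphaLISA bead assay after 16 h compound exposure of THP-1 cells; compounds (final up to 57.5 uM) added 1 h before LPS (250 ng/mL) and ATP (1.25 mM) stimulation; lower signal means less secretion.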
# HepG2 viability – counter-screen for TGF-b inhibitors: cytotoxicity in HepG2 cells; HepG2 CAGA-GFP viability, ATP luminescence, 18 h; Potency, µM (doses to about 46.1 µM), for inactives: at the top dose activity change, negative = cytotoxicity, hits mostly cytotoxic; 0.76% of 410,000 active; AID 588856; also: potency is read from the fitted curve at half-maximal effect
#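 HepG2 CAGA-GFP cells (1000/well, DMEM with 1% FBS) received compound, then TGF-beta at 500 pg/mL final, and were incubated 18 hours at 37 degrees C. Viability was read by CellTiter-Glo luminescence. Media-only wells were set as complete cell-killing and DMSO as no toxicity.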
# TDP1 inh – TDP1 (human) enzyme inhibition. recombinant TDP1, AlphaScreen DNA substrate cleavage. Q9NUW8. 0.28% of 350,000 active. Potency, µM (top dose mostly 130 µM), inactives show top-dose activity change, negative = inhibition, most hits filed as inhibitors; also: potency is read from the fitted curve at half-maximal effect; % is scaled to controls: 0 for no effect and ±100 for the full control effect; nearly all actives have a fitted effect of over 40% in size
# Target sequence (Q9NUW8 whole entry, looked up): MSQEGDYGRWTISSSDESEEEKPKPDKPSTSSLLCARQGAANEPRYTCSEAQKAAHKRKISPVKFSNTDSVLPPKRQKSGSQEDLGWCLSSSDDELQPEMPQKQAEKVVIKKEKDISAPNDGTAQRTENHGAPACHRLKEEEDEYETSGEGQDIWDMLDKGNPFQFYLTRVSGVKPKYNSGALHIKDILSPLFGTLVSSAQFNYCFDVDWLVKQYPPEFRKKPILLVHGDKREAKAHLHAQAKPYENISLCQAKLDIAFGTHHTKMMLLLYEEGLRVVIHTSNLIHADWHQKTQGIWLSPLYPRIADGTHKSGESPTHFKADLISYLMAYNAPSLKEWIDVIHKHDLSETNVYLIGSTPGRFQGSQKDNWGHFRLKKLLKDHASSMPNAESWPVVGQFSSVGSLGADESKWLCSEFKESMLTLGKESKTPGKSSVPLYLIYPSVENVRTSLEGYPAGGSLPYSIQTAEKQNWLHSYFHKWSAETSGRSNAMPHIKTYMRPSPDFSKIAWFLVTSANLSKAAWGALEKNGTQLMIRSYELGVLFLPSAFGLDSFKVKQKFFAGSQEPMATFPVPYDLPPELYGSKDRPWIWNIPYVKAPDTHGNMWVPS
#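 AlphaScreen read-out: signal falls as enzyme removes the 3' tyrosine-FITC from a 5'-biotinylated DNA oligo (15 nM, 5 min, RT). Enzyme was E. coli-made recombinant Tdp1 at 1 nM, exposed to compound for 15 min beforehand; beads 10 ug/ml, 10 min.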
# * hit, by the source's call; u = inconclusive; x = no result shown; ! = not active in a repeat; [ ] = dose if it differs, or a comment. Most compounds without a hit are left out; they make up all but 19% or so of the library. Unless noted, calls follow the shape of the dose curve; as a rule, active = well fitted curve in the direction sought with a large enough effect; inconclusive = small, poorly fitted or top-dose-only effect, or another doubt; inactive = no such curve, though single readings can be large; an effect the other way counts as inactive or inconclusive.
SMILES,TGFb SMAD3 inh,TDP1 cell noCPT,TDP1 cell CPT,IL-1B inflam inh,HepG2 viability,TDP1 inh
Cc1ccc(C(C)C)c(OCC(=O)Nc2ccc3c(c2)nc(CCN2CCCCC2)n3C)c1,u,u,u,-80.5*,-107.5%,4.5%
CCC(C)NC(=S)N(Cc1cc2cc(C)ccc2n2nnnc12)CC(C)(C)NC(C)C (stereo unspecified),0.3%,16.4µM*,16.4µM*,6.8,-53.7%,6.0%
CCOC(=O)c1c(-c2ccccc2)nnn1-c1nc(OC)nc(N2CCOCC2)n1,14.4%,16.4µM*,23.1µM*,-17.0,6.7%,-14.2%
CCn1c(CNC(=O)c2ccc(OC)cc2)nnc1SCC(=O)Nc1ccc(OC)cc1,1.7%,-9.0%,-2.7%,x,21.1%,-5.8%
Cc1ccc(C)c(NC(=O)CN(C)C(=O)c2ccccc2OCc2ccc(Cl)cc2)c1,-26.9%,u,23.1µM*,-67.8*,-8.8%,-1.0%
O=P1(O)OP(=O)(O)OP(=O)(O)O1.[Al],x,x,x,x,x,7.5%
Cc1ccccc1-c1noc(-c2ccc(N3CCCC3)c([N+](=O)[O-])c2)n1,-0.3%,-14.1%,-9.5%,x,0.6%,11.4%
CC1CCN(Cc2ccc(NC(=O)C3CCN(c4nnc(-n5cccc5)s4)CC3)cc2)CC1,0.6%,u,18.4µM*,-5.6,-13.0%,7.6%
CSc1ccc(-c2nc3c(C)cccn3c2Nc2ccc3c(c2)OCCO3)cc1,0.8%,u,u,x,-32.7%,10.0%
COc1cc(OC)cc(C(=O)NCC2CCCN(Cc3cccc(C(C)=O)c3)C2)c1 (stereo unspecified),-11.2%,-10.1%,-11.3%,8.1,-15.0%,x
CCCc1nc2ccccc2c(=O)n1-c1c(C)n(C)n(-c2ccccc2)c1=O,0.0%,18.4µM*,25.9µM*,30.8,-2.5%,2.2%
NC(COCc1ccccc1)c1csc(Nc2nccc(C(F)(F)F)n2)n1 (stereo unspecified),12.4%,u,u,0.0,-0.5%,x
N#Cc1ccccc1NC(=O)C1SC(=Nc2ccccc2)C(C(=O)Nc2ccc(Cl)cc2)=C1N (stereo unspecified),u,20.6µM*,16.4µM*,-83.9*,-96.8%,-3.7%
COc1ccc(NC(=O)CN(c2ccccc2OC)S(=O)(=O)c2cccs2)cc1Cl,-0.9%,14.6µM*,u,-6.4,6.6%,-0.1%
COc1ccc(CCNC(=O)Cn2c(-c3ccc(F)cc3)cc(C(C)=O)c2C)cc1OC,0.0%,20.6µM*,25.9µM*,x,-11.0%,-2.8%
COC(=O)C1CCCCN1Cc1ccc2c(c1)CN(Cc1cn[nH]c1-c1ccc(F)cc1)CCO2 (stereo unspecified),x,u,1.2%[9.04 µM],x,x,x
CCN(CC)CCN(C(=O)c1ccc2ccccc2c1)c1nc2ccc(F)cc2s1,6.3%,-3.7%,-27.2%,17.2,-5.3%,10.2%
O=C(/C=C/c1ccc(Cl)cc1)N1CCN(Cc2ccccc2)CC1,17.0%,u,-14.2%,-75.3*,4.7%,x
CC1CCN(CC(=O)N2CCCc3c2c(=O)oc2ccc(OCc4ccccc4)cc32)CC1,u,13µM*!,u,-25.1,-2.0%,3.9%
COc1cc(NS(=O)(=O)c2ccc(NC(=O)c3ccc(OC)c(Br)c3)cc2)nc(OC)n1,-0.6%,-10.5%,5.2%,x,-9.4%,-5.7%[12.3 µM]
Nc1ccc(Oc2ccc([N+](=O)[O-])cc2[N+](=O)[O-])cc1,-4.4%,u,18.4µM*,4.2,-8.7%,7.0%
COc1ccc(C2C(C#N)=C(N)Oc3cc(C)n(Cc4ccncc4)c(=O)c32)cc1 (stereo unspecified),0.0%,2.06µM*,4.61µM*,-9.3,11.7%,-5.8%
COc1ccc(-c2nc3ccccc3n2OC(C)C(=O)O)cc1 (stereo unspecified),4.0%,-19.5%,-6.1%,4.9,1.0%,5.4%
C#CCOCCOCCOCCNc1nc(N2CCN(C(=O)CCCCCCCCCCNC(=O)[C@H](CCCCN)n3cc(CCO)nn3)CC2)nc(N2CCN(C(=O)CCCCCCCCCCNC(=O)[C@H](CCCCN)n3cc(C[C@@H](C)CC)nn3)CC2)n1,u,u,u,-20.5,-74.8%,0.0%
